The values that follow come from PubChem BioAssay (EPA / NIEHS).

Where “and” joins values, the source holds several entries; their conditions need not be identical. Equal entries are not always repeated. Results filed as inconclusive are left out. Calls of active or inactive are those of the source. Rule for the calls: active = hit-call score of the fitted dose curve at least 0.9, where 1 is the maximum; inconclusive = response in the unintended direction; inactive = score below 0.9.

This test is described as follows: CCTE_Mundy_HCI_hNP1_Pro_ResponderAvgInten: CCTE's Proliferation Assay in human neuroprogenitor cells, Mundy Lab (AID 2284224). The procedure:
CCTE_Mundy_HCI_hNP1_Pro is a multiplexed, cell-based-readout assay that uses neural stem cells derived from a neuroepithelial cell lineage of WA09 embryonic cells with measurements taken at 26.25 hours after chemical dosing in a microplate: 96-well plate.CCTE_Mundy_HCI_hNP1_Pro_ResponderAvgInten is one of three components of the CCTE_Mundy_HCI_hNP1_Pro assay. It measures proliferation related to percentage of BrdU positive cells using High Content Imaging of fluorescently labelled markers.Data from the assay component CCTE_Mundy_HCI_hNP1_Pro_ResponderAvgInten was analyzed at the endpoint CCTE_Mundy_HCI_hNP1_Pro_ResponderAvgInten in the positive analysis fitting direction relative to DMSO as the negative control and baseline of activity. Using a type of growth reporter, loss -of-signal activity can be used to understand viability effects.
Human neural progenitor cells (hNP1) were obtained as cryopreserved cells from ArunA Biomedical, Athens Georgia. Cells are plated on pre-coated poly-L-ornithine/laminin clear bottom and opaque 96 well plates (day 0). Plates are placed in a 37 °C, 5% CO2 incubator for 40 to 44 hours at which time plates are removed from the incubator and 10 uL of a freshly made chemical solution is added to each well. Twenty hours after the addition of the chemicals, the clear plates are removed from the incubator and 11 uL of a BrdU solution is added to each well. The plates are returned to the incubator for four hours. After four hours, the plates are fixed with a 4% paraformaldehyde solution.
The term AC50 denotes the concentration giving half of the maximal activity seen. With `CN(C)C(=S)SSC(=S)N(C)C`, the AC50 is 0.0771 µM (active). Same read-out and setting: then `COC(=O)N(OC)c1ccccc1COc1ccn(-c2ccc(Cl)cc2)n1`, with 81.5 µM (active). In the case of `C=CCC1=C(C)[C@@H](OC(=O)[C@@H]2[C@@H](C=C(C)C)C2(C)C)CC1=O`, the outcome was inactive. The same measure, in the same setting: then `CCOC(=O)CC(SP(=S)(OC)OC)C(=O)OCC` (stereo not given), with “inactive”. With `CC(C)(C)c1ccc(CSc2cnn(C(C)(C)C)c(=O)c2Cl)cc1`, the AC50 is 4.85 µM (active). The same measure, in the same setting: then `Cc1ccc(-c2c(Cl)nc(C#N)n2S(=O)(=O)N(C)C)cc1`, with 50 µM (active). Same read-out and setting: then `CCOc1cc(Oc2ccc(C(F)(F)F)cc2Cl)ccc1[N+](=O)[O-]`, with 10.9 µM (active). Turning to `CCCCC(CC)COC(=O)c1ccccc1C(=O)OCC(CC)CCCC` (stereo not given), the AC50 is 9.27 µM (active) and 3.62 µM (active).

In the case of `N#Cc1nn(-c2c(Cl)cc(C(F)(F)F)cc2Cl)c(N)c1S(=O)C(F)(F)F` (stereo not given), the call was inactive. Regarding `C=CC1(C)OC(=O)N(c2cc(Cl)cc(Cl)c2)C1=O` (stereo not given), the outcome was inactive.
